SRC3 TRFRET art: TR-FRET detection interference compounds, artefact control for PPARgamma SRC-3 recruitment agonists, biochemical, TR-FRET ratio; TR-FRET artefact counter-screen, PPARgamma/SRC-3 format; stronger effect = higher value; TR-FRET ratio at 8 µM; 99,000 tested, 0.39% active; AID 1048, 2008
TR-FRET SRC-2 ct: TR-FRET signal artefacts, primary screen, artefact control for PPARgamma SRC-2 agonist project, biochemical | 200,000 tested, 0.4% active | TR-FRET ratio at 8 µM | AID 1049, 2008 | TR-FRET artefact counter-screen; stronger effect = higher value
PPARg SRC-1 ag: PPARgamma agonists recruiting SRC-1 coactivator, primary screen, biochemical | PPARgamma-SRC-1 coactivator recruitment biochemical assay | activation, % at 8 µM | 200,000 tested, 0.41% active; in the data active = activation above about 19%;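 also: 0% = DMSO and 100% = reference agonist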
Target sequence (P37231 whole entry, looked up): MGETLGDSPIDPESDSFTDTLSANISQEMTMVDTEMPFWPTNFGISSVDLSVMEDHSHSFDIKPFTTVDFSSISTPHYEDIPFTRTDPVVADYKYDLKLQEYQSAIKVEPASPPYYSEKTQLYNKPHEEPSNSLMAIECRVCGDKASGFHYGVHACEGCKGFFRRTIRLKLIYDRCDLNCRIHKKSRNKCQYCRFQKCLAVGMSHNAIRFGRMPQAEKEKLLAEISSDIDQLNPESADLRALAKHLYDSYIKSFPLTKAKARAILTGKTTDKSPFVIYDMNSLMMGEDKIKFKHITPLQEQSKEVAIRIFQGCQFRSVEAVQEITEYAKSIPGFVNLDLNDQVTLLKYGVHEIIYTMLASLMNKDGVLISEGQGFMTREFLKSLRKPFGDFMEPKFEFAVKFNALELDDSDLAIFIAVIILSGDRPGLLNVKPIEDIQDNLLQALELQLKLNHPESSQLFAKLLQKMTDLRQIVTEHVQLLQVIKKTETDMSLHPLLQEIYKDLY
SRC1 TRFRET art: TR-FRET detection interference compounds, primary screen, artefact control for PPARgamma SRC-1 recruitment agonists, biochemical, TR-FRET emission ratio; TR-FRET detection artefact counter-screen; stronger effect = higher value; TR-FRET ratio at 8 µM; 99,000 tested, 0.34% active; in the data active = TR-FRET ratio above about 2300
PPARg SRC-2 ag: agonists of PPARg-SRC-2 recruitment, primary screen, biochemical, HTS | activation, % at 8 µM | Peroxisome proliferator-activated receptor gamma (Homo sapiens), P37231 | 200,000 tested, 0.34% active | AID 1032, 2008 | PPARgamma LBD-SRC-2 recruitment; in the data active = activation above about 22%;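 also: 0% = vehicle and 100% = reference agonist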
PPARg SRC-3 ag: PPARgamma agonists recruiting SRC-3 coactivator, primary screen, biochemical. AID 731, 2007. Peroxisome proliferator-activated receptor gamma (Homo sapiens), P37231. 200,000 tested, 0.26% active. activation, % at 8 µM. biochemical PPARgamma/SRC-3 coactivator recruitment assay; in the data active = activation above about 23%;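 also: 0% = DMSO and 100% = reference agonist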
An asterisk follows results filed as active; . = no result given. Most compounds without a hit are left out; they make up all but 0.9% or so of the library. Rule as the data show it, unless noted: active = TR-FRET ratio above about 2000; inactive = the rest.

SMILES	SRC3 TRFRET art	TR-FRET SRC-2 ct	PPARg SRC-1 ag	SRC1 TRFRET art	PPARg SRC-2 ag	PPARg SRC-3 ag
Cc1cnc(N)c2c(=O)oc3ccccc3c12	.	2018*	0.8	.	4.8	6.9
N#Cc1ccccc1Sc1ccccc1C(=O)OCC(=O)NC12CC3CC(CC(C3)C1)C2	3416*	2682*	0.1	2330*	-10.7	0.8
O=S(=O)(c1ccccc1)c1cnn2c(C(F)(F)F)cc(-c3ccccc3)nc12	.	1466	2.5	.	2.7	0.0
O=C(CCCn1c(=O)[nH]c2ccc(Br)cc2c1=O)NCc1ccc(Cl)cc1	1575	1480	31.0*	3045*	9.4	-2.6
CC(C)(C)c1cc(C(=S)N2CCN(CCO)CC2)cc(C(C)(C)C)c1O	.	1569	6.3	.	9.9	28.1*
CCOC(=O)c1c(C)[nH]c(C=C2C(=O)CCCC2=O)c1O	1691	1604	1.1	1890	5.9	5.0
CC(=O)OCC(=O)Nc1cc(S(=O)(=O)N2CCCCCC2)ccc1Cl	1482	1518	-2.6	1694	3.0	-2.0
Cc1noc(C)c1S(=O)(=O)N(CC(=O)Nc1ccc2c(c1)OCO2)c1ccc(C(C)C)cc1	.	1718	4.3	.	10.9	4.8
O=C(CSc1ccc(-c2ccccc2)nn1)c1cccs1	1646	1579	-2.9	1739	7.3	1.2
Cc1ccccc1CC1(CO)CCCN(C(=O)CCC(=O)c2ccccc2)C1 (stereo not given)	1671	1534	21.6*	2022	-0.3	-0.5
CCn1c(SCC(=O)OC)nnc1-c1ccncc1	.	1400	-2.6	.	1.9	3.0
COc1ccc(/C=C/C(=O)c2ccc(NC(=O)c3cccs3)cc2)cc1OC	.	1626	3.2	.	16.0	7.0
Cn1c(/C(C#N)=C(\O)COc2ccc3ccccc3c2)nc2ccccc21	1562	2360*	-2.8	1718	31.8*	-0.9
OC(CNCc1ccc(Cl)cc1)C(F)(F)F (stereo not given)	1462	1548	6.2	1939	-3.0	-0.1
COc1ccc(C2C(C(=O)c3cccs3)=C(O)C(=O)N2c2nnc(C)s2)cc1OC (stereo not given)	.	1679	13.3	.	7.8	9.1
Cc1ccc(NC(=O)CN2C(=O)N/C(=C/c3cc(C)n(-c4ccc(C(=O)O)cc4)c3C)C2=O)cc1	1621	1549	-2.2	1781	5.2	1.1
O=C(NC(=S)Nc1ccccc1)c1ccc(Br)o1	1864	1845	22.2*	1954	7.8	4.7
COc1cnn(-c2ccccc2)c(=O)c1N(C)C	.	1421	-4.4	.	-4.7	25.8*
Cc1ccnc(SCC(=O)Nc2sc3c(c2C#N)CCC(C(C)(C)C)C3)n1 (stereo not given)	.	1547	1.6	.	8.8	4.5
COc1cc(OC)cc(-n2nnnc2SCC(=O)Nc2ccc(C(C)=O)cc2)c1	.	1477	51.1*	.	7.1	-0.8
CCc1nc(SCC(=O)Nc2sc(C)c(C)c2C(=O)OC)c2ccccc2n1	.	1463	-2.7	.	0.2	-4.4
CCCCN(CC)CCCNC(=O)CC1Nc2ccccc2NC1=O (stereo not given)	.	1542	11.4	.	22.3*	13.5
CCCn1nnnc1NC(=O)COc1ccc(CC)cc1	1717	1525	-0.9	1747	-0.5	2.7
NS(=O)(=O)c1ccc(NC(=S)NCc2ccc(Cl)cc2)cc1	.	1569	-2.9	.	4.2	30.4*
CNC(=S)N1N=C(c2ccc(OC)cc2)CC1c1ccc(N(C)C)cc1 (stereo not given)	.	1566	-2.2	.	4.6	12.9
SMILES	SRC3 TRFRET art	TR-FRET SRC-2 ct	PPARg SRC-1 ag	SRC1 TRFRET art	PPARg SRC-2 ag	PPARg SRC-3 ag
Cc1cc(C(=O)OCC(=O)c2ccc3c(c2)OCCO3)c(C)o1	.	1561	10.0	.	2.9	9.5
CCCc1nc2ccc(NC(=O)NCCC(=O)OCC)cc2c(=O)n1Cc1cccc(Cl)c1	.	1646	6.1	.	4.8	0.0
C#CCSc1nnc(-c2ccccc2)c(=O)[nH]1	.	1756	3.7	.	22.5*	9.3
Cc1nn(-c2ccc(Cl)cc2)c2sc(C(=O)c3c(N)n(C)c(=O)n(C)c3=O)cc12	.	1492	25.1*	.	-3.1	-9.7
CC(C)(C)C1CCc2c(sc(NC(=O)CSc3nnc(-c4ccccc4)o3)c2C#N)C1 (stereo not given)	1823	1982*	3.2	2157	-1.9	3.6
COC(=O)CNC(=O)Cn1nc(C)c([N+](=O)[O-])c1C	1853	1526	1.8	1813	-6.4	6.1
COC(=O)Cn1c(=NC(=O)c2sc3ccccc3c2Cl)sc2cc(S(N)(=O)=O)ccc21	2165*	1991*	13.5	2148	16.7	18.8
COc1ccc2[nH]c(=S)[nH]c2c1	.	1534	4.7	.	12.6	10.5
CCOc1ccccc1-n1c(C)nc2cc(C(=O)O)ccc21	1625	1695	8.1	2322*	-3.1	5.3
CCOc1ccc(-c2csc(NNC3=NCCCCC3)n2)cc1	1370	1444	22.9*	2430*	4.6	4.8
N#Cc1cccc(NC(=O)COC(=O)c2ccccc2Sc2ccccc2C#N)c1	2131*	1920	-2.9	1775	3.0	2.5
c1ccc2c(c1)CC/C2=N/Nc1nc2ccccc2[nH]1	1717	1668	22.5*	1819	4.5	8.0
CCn1c(SCC(=O)Nc2ccc(Cl)cc2)nc2nc3c(cc2c1=O)CCCC3	1898	2837*	0.0	1677	68.0*	3.9
COC(=O)c1sc(NC(=S)NC(=O)c2ccccc2F)nc1C	1927	2016*	12.7	2321*	12.0	14.0
COc1ccc(C2(O)CCN(CC(=O)Nc3nccs3)CC2)c(OC)c1	.	1972*	7.6	.	4.2	0.6
CC(=O)c1cccc(NC(=O)COc2ccccc2C(=O)c2cc(C#N)c(=O)n(C3CCCCC3)c2)c1	1952	1658	0.0	1806	1.9	0.9
O=C(Nn1c(-c2ccccc2)nc2ccccc2c1=O)c1ccco1	.	1556	7.7	.	5.0	3.3
CC1=NN(C(=O)Cn2ccc([N+](=O)[O-])n2)C(O)(C(F)(F)F)C1 (stereo not given)	1855	1853	4.9	1973	23.4*	4.0
COc1ccccc1NC(=O)CSc1nc2nc(C)cc(C)c2c(=O)[nH]1	.	1689	9.2	.	22.3*	-0.2
COc1cc2oc(=O)cc(C)c2c(OC)c1OC	1792	1448	5.5	1724	3.1	2.0
Cc1cc2cc(CNC(=O)Nc3ccc(Cl)c(Cl)c3)ccc2n1C	1886	1781	6.8	2614*	9.7	7.5
